Measurements taken from PubChem BioAssay (NCATS).
“And” between values parts separate entries of the source, which are not always exact repeats. Equal entries are not always repeated. Records with an inconclusive call do not appear. The source made the active and inactive calls. The call rests on the fitted dose curve; in most records, active means well fitted curve in the direction sought with a large enough effect; inconclusive means small, poorly fitted or top-dose-only effect, or another doubt; inactive means no such curve, though single readings can be large; an effect the other way counts as inactive or inconclusive.

How the values were obtained:
[1] = test system: TAB165; assay: qHTS profiling for inhibitors of Plasmodium falciparum proliferation (AID 504749); further: nearly all actives have a fitted effect of over 60% in size; further: potency means the concentration at half of the fitted maximal effect; settings: P. falciparum in erythrocytes, SYBR Green DNA, 72 h; series mostly up to 28.7 µM
Outline: (§1)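 SYBR Green fluorescence of parasite DNA, read after lysis and overnight dark incubation, measured growth over 72 h in erythrocyte culture at 0.3% parasitemia and 2.5% hematocrit. Data normalised to DMSO and 0.29 uM artemisinin, with plate-drift correction.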

[2] = test system: CRL-7250; assay: Cytotoxic Profiling of Annotated Libraries Using Quantitative High-Throughput Screening (AID 1296008); settings: Five cell lines viability, CellTiter-Glo ATP luminescence, 48-72 h; max response: active compounds read low; further: nearly all actives have a fitted effect of over 60% in size; on max response: on the % scale 0 is the no-effect control and ±100 the full control effect
Outline: (§2)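 Cytotoxicity was measured as CellTiter-Glo ATP luminescence, read after 10 min at room temperature. Compound treatment of the cells lasted 48 or 72 hr at 37 degrees Celsius in a qHTS format.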

[3] = test system: HaCat; assay: as above; settings: Five cell lines viability, CellTiter-Glo ATP luminescence, 48-72 h; max response: active compounds read low
Outline: as §2

[4] = test system: KB-3-1; assay: as above; settings: Five cell lines viability, CellTiter-Glo ATP luminescence, 48-72 h; max response: active compounds read low
Outline: as §2

[5] = test system: NIH3T3; assay: as above; settings: Five cell lines viability, CellTiter-Glo ATP luminescence, 48-72 h; max response: active compounds read low
Outline: as §2

[6] = test system: HACAT; assay: qHTS assay to identify novel small-molecules to repurpose for Merkel cell carcinoma treatment (AID 1296009); settings: MCC and control cell lines, CellTiter-Glo viability, 72 h; at 44.8 µM (top of the series) unless noted; further: nearly all actives have a fitted effect of over 60% in size
Outline: (§3)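 Cell viability, measured as CellTiter-Glo luminescence, was normalized between DMSO and no-cell wells. The cells had been exposed to 8- or 11-point compound dilutions for 72 hr at 37 degree celsius.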

[7] = test system: MCC-13; assay: as above; settings: MCC and control cell lines, CellTiter-Glo viability, 72 h; series mostly up to 46 µM
Outline: as §3

[8] = test system: MKL-1; assay: as above; settings: MCC and control cell lines, CellTiter-Glo viability, 72 h; series mostly up to 46 µM
Outline: as §3

[9] = test system: MKL-2; assay: as above; settings: MCC and control cell lines, CellTiter-Glo viability, 72 h; series mostly up to 46 µM
Outline: as §3

[10] = test system: NIH3T3; assay: as above; settings: MCC and control cell lines, CellTiter-Glo viability, 72 h; at 44.8 µM (top of the series) unless noted
Outline: as §3

[11] = test system: UISO; assay: as above; settings: MCC and control cell lines, CellTiter-Glo viability, 72 h; series mostly up to 46 µM
Outline: as §3

[12] = test system: WaGa; assay: as above; settings: MCC and control cell lines, CellTiter-Glo viability, 72 h; series mostly up to 46 µM
Outline: as §3

[13] = test system: C33A; assay: Primary qHTS to identify gynecologic anti-cancer compounds using libraries of approved drugs and bioactive compounds (AID 1345084); settings: Gynecologic cancer cell panel viability, ATPlite luminescence, 48 h; series mostly up to 57.5 µM; further: on the % scale 0 is the no-effect control and ±100 the full control effect; nearly all actives have a fitted effect of over 55% in size
Outline: (§4)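 Cells, 1,000 per well, were allowed to settle for 16 h at 37 C before compound addition. Five concentrations were tested for 48 h, and viability was read by ATPlite luminescence after 15 min at room temperature.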

[14] = test system: CAOV3; assay: as above; settings: Gynecologic cancer cell panel viability, ATPlite luminescence, 48 h; series mostly up to 57.5 µM
Outline: as §4

[15] = test system: CASKI; assay: as above; settings: Gynecologic cancer cell panel viability, ATPlite luminescence, 48 h; series mostly up to 57.5 µM
Outline: as §4

[16] = test system: W2; assay: qHTS profiling for inhibitors of Plasmodium falciparum proliferation (AID 504749); further: nearly all actives have a fitted effect of over 60% in size; further: potency means the concentration at half of the fitted maximal effect; settings: P. falciparum in erythrocytes, SYBR Green DNA, 72 h; series mostly up to 28.7 µM
Outline: as §1

[17] = test system: HEK293T; assay: qHTS assay to identify novel small-molecules to repurpose for Merkel cell carcinoma treatment (AID 1296009); settings: MCC and control cell lines, CellTiter-Glo viability, 72 h; at 44.8 µM (top of the series); further: nearly all actives have a fitted effect of over 60% in size
Outline: as §3

[18] = test system: HEK293; assay: Cytotoxic Profiling of Annotated Libraries Using Quantitative High-Throughput Screening (AID 1296008); settings: Five cell lines viability, CellTiter-Glo ATP luminescence, 48-72 h; max response: active compounds read low; further: nearly all actives have a fitted effect of over 60% in size; on max response: on the % scale 0 is the no-effect control and ±100 the full control effect
Outline: as §2

[19] = test system: MCC-26; assay: qHTS assay to identify novel small-molecules to repurpose for Merkel cell carcinoma treatment (AID 1296009); settings: MCC and control cell lines, CellTiter-Glo viability, 72 h; series mostly up to 46 µM; further: nearly all actives have a fitted effect of over 60% in size
Outline: as §3

[20] = test system: CRL-7250; assay: as above; settings: MCC and control cell lines, CellTiter-Glo viability, 72 h; series mostly up to 44.8 µM
Outline: as §3

O=C(O)c1ccc2[nH]cc(CCCCN3CC=C(c4ccccc4)CC3)c2c1
inactive: Potency [1] | max response [2] -7.24% | outcome [3] | max response [4] -2.41% | outcome [5] | outcome [6] | Potency [7] | Potency [8] | Potency [9] | outcome [10] | Potency [11] | Potency [12] | Potency [13] | Potency [14] | Potency [15]

COc1ccc(C(CN(C)C)C2(O)CCCCC2)cc1 (stereo unspecified)
active: Potency [16] 1.9 µM
inactive: Potency [1] | max response [2] -3.43% and 1.19% | max response [3] 1.09% and -4.23% | max response [4] 2.29% and -2.64% | max response [5] 2.42% | outcome [5] | outcome [17] | Potency [7] | Potency [8] | Potency [9] | outcome [10] | Potency [11] | Potency [12] | Potency [13] | Potency [14] | Potency [15]

CCC1(C2=NCCN2)Cc2ccccc2O1 (stereo unspecified)
inactive: max response [2] -2.42% | max response [18] 2.14% | max response [5] -1.86% | Potency [7] | Potency [8] | Potency [9] | Potency [11] | Potency [12] | Potency [13] | Potency [14] | Potency [15]
active: Potency [1] 11.2 µM | Potency [16] 3.79 µM

CCN(C(C)=O)c1cccc(-c2ccnc3c(C#N)cnn23)c1
inactive: Potency [1] | Potency [16] | max response [2] -2.01% | outcome [3] | max response [4] 1.34% | outcome [5] | outcome [6] | outcome [17] | Potency [7] | Potency [19] | Potency [8] | Potency [9] | outcome [10] | Potency [11] | Potency [12] | Potency [13] | Potency [14] | Potency [15]

Cn1cc(C2=C(c3cn(C4CCN(Cc5ccccn5)CC4)c4ccccc34)C(=O)NC2=O)c2ccccc21
inactive: max response [2] -3.19% and -9.47% | max response [18] -3.71% and -0.888% | max response [3] -7.11% | max response [4] 7.73% and 20.1% | outcome [5] | Potency [7] | Potency [8] | Potency [9] | outcome [10] | Potency [11] | Potency [12] | Potency [13] | Potency [14] | Potency [15]

Cc1ncc(CNC(=O)N(CCCl)N=O)c(N)n1
inactive: Potency [1] | Potency [16] | max response [2] 0.0102% | max response [18] 2.72% | max response [4] 2.09% | max response [5] -2.43% | Potency [7] | Potency [19] | Potency [8] | Potency [9] | Potency [11] | Potency [12] | Potency [13] | Potency [14] | Potency [15]

C=CCN1CC[C@]23c4c5ccc(O)c4O[C@H]2C(=O)CC[C@@]3(O)[C@H]1C5
inactive: max response [2] -3.06% | max response [18] -4.65% | max response [3] -19.7% | max response [4] -7.11% and -7.3% | max response [5] -3.86% | Potency [7] | Potency [19] | Potency [8] | Potency [9] | Potency [11] | Potency [12] | Potency [13] | Potency [14] | Potency [15]

CCN(CC)CCOC(=O)C(O)(c1ccccc1)c1ccccc1
inactive: Potency [1] | max response [2] -0.239% | max response [18] 3.4% | max response [3] -11% | max response [4] -1.34% | outcome [5] | Potency [7] | Potency [19] | Potency [8] | Potency [9] | outcome [10] | Potency [11] | Potency [12] | Potency [13] | Potency [14] | Potency [15]

Cc1ccc2c(c1)C1CN(C)CCC1N2 (stereo unspecified)
inactive: max response [2] -0.945% | outcome [3] | max response [4] -4.81% | outcome [5] | outcome [6] inactive [at 17.4 µM] | Potency [7] | Potency [8] | Potency [9] | outcome [10] inactive [at 17.4 µM] | Potency [11] | Potency [12] | Potency [13] | Potency [14] | Potency [15]

CC(C)(C)NCC(O)c1cc(Cl)c(N)c(Cl)c1 (stereo unspecified)
active: Potency [16] 6.75 µM
inactive: outcome [2] | max response [3] -3.36% | max response [4] -14.9% | outcome [5] | outcome [20] | Potency [7] | Potency [8] | Potency [9] | outcome [10] | Potency [11] | Potency [12] | Potency [13] | Potency [14] | Potency [15]

NCC(O)c1ccc(O)cc1 (stereo unspecified)
inactive: Potency [1] | max response [2] 4.85% | max response [18] 4.81% | max response [3] -2.74% | max response [4] -4.37% | max response [5] -5.72% | Potency [7] | Potency [19] | Potency [8] | Potency [9] | Potency [11] | Potency [12] | Potency [13] | Potency [14] | Potency [15]
